# Experimental data from paper PMC7862700, “An all-to-all approach to the identification of sequence-specific readers for epigenetic DNA modifications on cytosine”.
# Legend:
# Assay in all cases: DAPPL (digital affinity profiling via proximity ligation, sequencing); 10 mM Tris-HCl pH 7.5, 50 mM NaCl, 1 mM DTT, 4% glycerol, room temperature, 30 min; GST-TFs on glutathione beads, 16-mer random dsDNA library, 0.1% formaldehyde crosslink after washing; high values mean tight binding
# [1] = target: T1, FLI1 (Homo sapiens, UniProt Q01543 1-452); details: protein: recombinant; tags: N-terminal GST; dsDNA, one strand shown
# T1 sequence: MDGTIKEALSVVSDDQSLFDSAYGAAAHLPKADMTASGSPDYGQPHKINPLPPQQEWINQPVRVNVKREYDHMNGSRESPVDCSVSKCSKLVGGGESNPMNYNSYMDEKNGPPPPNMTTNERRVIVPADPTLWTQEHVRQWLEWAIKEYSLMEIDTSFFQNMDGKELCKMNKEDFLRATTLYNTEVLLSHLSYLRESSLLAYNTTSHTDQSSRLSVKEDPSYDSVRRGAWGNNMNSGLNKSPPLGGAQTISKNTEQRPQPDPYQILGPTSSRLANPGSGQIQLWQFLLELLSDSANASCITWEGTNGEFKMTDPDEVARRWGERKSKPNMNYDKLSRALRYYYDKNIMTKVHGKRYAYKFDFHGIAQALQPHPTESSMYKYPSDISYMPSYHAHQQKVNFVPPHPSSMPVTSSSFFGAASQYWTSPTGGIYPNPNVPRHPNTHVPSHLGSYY
# Procedure, shortened: (§1)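 Sequencing on an Illumina NextSeq500 followed washing, crosslinking with 0.1% formaldehyde, proximity ligation (BsaI/T4 ligase, 1 h, 37 °C) and PCR amplification of pools that had been incubated for 30 min at room temperature with 200 nmole of a random double-stranded 16-mer DNA library in Tris/NaCl/DTT/glycerol buffer. Each pool held DNA-barcoded human transcription factors, expressed in yeast as GST fusions and captured on glutathione beads, plus a tag-only sample. Binding signal is a hexamer's read frequency for a factor divided by its frequency in the tag-only sample.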
# [2] = target: T2, ELK1 (Homo sapiens, UniProt P19419 1-428); details: protein: recombinant; tags: N-terminal GST; dsDNA, one strand shown
# T2 sequence: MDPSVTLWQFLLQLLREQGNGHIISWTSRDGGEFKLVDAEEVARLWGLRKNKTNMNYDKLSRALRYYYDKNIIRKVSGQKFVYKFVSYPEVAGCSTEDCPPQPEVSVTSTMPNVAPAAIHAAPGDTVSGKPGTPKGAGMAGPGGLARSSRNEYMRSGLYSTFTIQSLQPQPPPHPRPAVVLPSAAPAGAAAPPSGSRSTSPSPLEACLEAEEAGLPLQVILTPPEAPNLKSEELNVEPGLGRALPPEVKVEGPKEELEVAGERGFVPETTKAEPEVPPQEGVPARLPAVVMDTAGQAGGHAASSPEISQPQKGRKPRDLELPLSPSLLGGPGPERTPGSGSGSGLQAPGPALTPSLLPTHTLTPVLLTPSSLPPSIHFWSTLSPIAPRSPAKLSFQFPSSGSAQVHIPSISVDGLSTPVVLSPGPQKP
# Procedure, shortened: as §1
# [3] = target: T3, GABPA (Homo sapiens, UniProt Q06546 1-454); details: protein: recombinant; tags: N-terminal GST; dsDNA, one strand shown
# T3 sequence: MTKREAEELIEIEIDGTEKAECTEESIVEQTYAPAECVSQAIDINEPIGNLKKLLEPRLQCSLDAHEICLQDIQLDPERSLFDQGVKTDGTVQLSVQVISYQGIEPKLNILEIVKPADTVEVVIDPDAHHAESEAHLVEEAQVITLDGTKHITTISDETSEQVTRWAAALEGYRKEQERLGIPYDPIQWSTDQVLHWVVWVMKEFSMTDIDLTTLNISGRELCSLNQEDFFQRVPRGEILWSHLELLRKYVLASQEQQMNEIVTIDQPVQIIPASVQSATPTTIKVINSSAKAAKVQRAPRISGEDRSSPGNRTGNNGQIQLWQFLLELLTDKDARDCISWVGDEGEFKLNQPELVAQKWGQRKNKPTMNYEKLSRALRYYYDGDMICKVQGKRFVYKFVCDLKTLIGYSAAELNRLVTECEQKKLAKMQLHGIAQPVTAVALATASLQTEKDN
# Procedure, shortened: as §1
# [4] = target: T4, ERG (Homo sapiens, UniProt P11308 1-479); details: protein: recombinant; tags: N-terminal GST; dsDNA, one strand shown
# T4 sequence: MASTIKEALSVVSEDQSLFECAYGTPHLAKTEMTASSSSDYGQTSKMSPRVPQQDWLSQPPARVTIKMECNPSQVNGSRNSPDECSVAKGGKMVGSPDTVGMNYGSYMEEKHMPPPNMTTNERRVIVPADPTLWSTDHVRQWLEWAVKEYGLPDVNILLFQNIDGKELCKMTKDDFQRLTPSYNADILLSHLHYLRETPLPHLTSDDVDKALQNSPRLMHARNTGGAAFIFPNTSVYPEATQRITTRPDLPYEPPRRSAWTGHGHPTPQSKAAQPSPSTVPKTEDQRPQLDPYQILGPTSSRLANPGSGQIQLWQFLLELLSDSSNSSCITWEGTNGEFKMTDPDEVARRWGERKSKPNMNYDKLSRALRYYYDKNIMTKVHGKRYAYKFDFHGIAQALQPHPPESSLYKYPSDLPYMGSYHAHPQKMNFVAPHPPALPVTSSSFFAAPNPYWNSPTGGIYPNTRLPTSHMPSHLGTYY
# Procedure, shortened: as §1
# [5] = target: ELF1 (Homo sapiens, UniProt P32519 1-619); details: protein: recombinant; tags: N-terminal GST; dsDNA, one strand shown
# Sequence of ELF1 (P32519 whole entry): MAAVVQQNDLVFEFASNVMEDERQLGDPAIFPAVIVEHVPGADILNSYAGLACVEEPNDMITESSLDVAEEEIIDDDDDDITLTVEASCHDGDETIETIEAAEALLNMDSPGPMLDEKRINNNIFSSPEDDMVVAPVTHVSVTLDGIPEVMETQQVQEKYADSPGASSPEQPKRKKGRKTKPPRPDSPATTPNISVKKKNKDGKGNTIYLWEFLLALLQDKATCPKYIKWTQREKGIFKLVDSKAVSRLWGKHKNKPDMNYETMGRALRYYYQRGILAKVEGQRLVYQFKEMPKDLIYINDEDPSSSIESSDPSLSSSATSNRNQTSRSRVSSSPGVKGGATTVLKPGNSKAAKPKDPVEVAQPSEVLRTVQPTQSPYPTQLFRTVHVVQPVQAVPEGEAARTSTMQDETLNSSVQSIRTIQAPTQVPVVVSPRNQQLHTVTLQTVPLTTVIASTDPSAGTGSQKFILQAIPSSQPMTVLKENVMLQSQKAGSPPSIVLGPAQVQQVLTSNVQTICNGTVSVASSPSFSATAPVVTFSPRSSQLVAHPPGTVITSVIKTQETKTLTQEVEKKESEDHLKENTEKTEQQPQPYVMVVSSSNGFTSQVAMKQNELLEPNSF
# Procedure, shortened: as §1
# [6] = target: T5, EHF (Homo sapiens, UniProt Q9NZC4 1-300); details: protein: recombinant; tags: N-terminal GST; dsDNA, one strand shown
# T5 sequence: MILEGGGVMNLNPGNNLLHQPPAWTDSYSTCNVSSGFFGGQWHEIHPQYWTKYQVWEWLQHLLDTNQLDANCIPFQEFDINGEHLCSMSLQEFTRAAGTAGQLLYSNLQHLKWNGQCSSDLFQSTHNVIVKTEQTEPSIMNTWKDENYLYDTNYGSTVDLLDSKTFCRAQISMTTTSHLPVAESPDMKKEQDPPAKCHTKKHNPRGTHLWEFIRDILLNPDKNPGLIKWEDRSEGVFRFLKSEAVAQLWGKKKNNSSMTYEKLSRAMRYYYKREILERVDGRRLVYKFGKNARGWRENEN
# Procedure, shortened: as §1
# [7] = target: SPI1 (Homo sapiens, UniProt P17947 1-270); details: protein: recombinant; tags: N-terminal GST; dsDNA, one strand shown
# Procedure, shortened: as §1
# [8] = target: SPIB (Homo sapiens, UniProt Q01892 1-262); details: protein: recombinant; tags: N-terminal GST; dsDNA, one strand shown
# Sequence of SPIB (Q01892 whole entry): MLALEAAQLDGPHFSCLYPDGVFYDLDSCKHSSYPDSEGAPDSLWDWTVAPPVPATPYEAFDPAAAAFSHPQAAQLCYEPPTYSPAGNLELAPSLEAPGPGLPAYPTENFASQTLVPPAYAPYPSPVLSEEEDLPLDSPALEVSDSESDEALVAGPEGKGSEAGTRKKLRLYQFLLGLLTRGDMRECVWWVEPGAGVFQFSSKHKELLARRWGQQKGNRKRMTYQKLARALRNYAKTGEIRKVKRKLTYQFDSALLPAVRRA
# Procedure, shortened: as §1
# [9] = target: T6, ELK3 (Homo sapiens, UniProt P41970 1-407); details: protein: recombinant; tags: N-terminal GST; dsDNA, one strand shown
# T6 sequence: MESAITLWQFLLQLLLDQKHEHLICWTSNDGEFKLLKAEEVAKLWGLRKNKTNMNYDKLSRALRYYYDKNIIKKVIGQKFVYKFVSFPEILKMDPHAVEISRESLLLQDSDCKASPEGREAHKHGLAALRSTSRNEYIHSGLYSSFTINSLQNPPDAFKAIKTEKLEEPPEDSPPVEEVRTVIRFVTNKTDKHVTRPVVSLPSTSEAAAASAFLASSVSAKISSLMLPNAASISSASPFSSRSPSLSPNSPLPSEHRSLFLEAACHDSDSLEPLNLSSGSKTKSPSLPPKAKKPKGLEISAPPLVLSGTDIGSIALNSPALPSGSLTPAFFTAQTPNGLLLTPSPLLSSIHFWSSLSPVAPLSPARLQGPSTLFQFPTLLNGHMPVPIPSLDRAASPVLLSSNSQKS
# Procedure, shortened: as §1
# [10] = target: T7, FEV (Homo sapiens, UniProt Q99581 1-238); details: protein: recombinant; tags: N-terminal GST; dsDNA, one strand shown
# T7 sequence: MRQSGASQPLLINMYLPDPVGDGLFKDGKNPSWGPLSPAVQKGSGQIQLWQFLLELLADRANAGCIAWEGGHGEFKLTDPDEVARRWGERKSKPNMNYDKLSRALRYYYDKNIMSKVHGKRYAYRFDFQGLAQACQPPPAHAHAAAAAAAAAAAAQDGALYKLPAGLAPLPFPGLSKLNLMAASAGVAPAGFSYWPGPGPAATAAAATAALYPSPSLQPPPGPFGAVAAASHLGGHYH
# Procedure, shortened: as §1
# [11] = target: ETV5 (Homo sapiens, UniProt P41161 1-510); details: protein: recombinant; tags: N-terminal GST; dsDNA, one strand shown
# Sequence of ETV5 (P41161 whole entry): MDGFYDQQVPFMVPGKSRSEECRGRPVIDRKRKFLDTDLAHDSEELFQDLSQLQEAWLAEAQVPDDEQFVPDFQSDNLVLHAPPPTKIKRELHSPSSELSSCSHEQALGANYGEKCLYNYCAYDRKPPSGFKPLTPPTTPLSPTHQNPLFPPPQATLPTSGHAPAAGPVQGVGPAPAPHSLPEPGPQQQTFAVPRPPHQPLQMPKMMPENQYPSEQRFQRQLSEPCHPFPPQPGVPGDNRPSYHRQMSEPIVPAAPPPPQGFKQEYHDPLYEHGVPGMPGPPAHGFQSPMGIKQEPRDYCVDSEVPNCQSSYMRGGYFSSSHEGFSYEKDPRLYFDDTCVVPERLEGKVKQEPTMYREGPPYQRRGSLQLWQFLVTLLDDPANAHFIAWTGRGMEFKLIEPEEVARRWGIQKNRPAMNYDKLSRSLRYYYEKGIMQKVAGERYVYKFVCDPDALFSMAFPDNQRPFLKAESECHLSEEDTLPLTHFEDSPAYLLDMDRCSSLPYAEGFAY
# Procedure, shortened: as §1
# [12] = target: HSF1 (Homo sapiens, UniProt Q00613 1-529); details: protein: recombinant; tags: N-terminal GST; chain copies: 3; dsDNA, one strand shown
# Sequence of HSF1 (Q00613 whole entry): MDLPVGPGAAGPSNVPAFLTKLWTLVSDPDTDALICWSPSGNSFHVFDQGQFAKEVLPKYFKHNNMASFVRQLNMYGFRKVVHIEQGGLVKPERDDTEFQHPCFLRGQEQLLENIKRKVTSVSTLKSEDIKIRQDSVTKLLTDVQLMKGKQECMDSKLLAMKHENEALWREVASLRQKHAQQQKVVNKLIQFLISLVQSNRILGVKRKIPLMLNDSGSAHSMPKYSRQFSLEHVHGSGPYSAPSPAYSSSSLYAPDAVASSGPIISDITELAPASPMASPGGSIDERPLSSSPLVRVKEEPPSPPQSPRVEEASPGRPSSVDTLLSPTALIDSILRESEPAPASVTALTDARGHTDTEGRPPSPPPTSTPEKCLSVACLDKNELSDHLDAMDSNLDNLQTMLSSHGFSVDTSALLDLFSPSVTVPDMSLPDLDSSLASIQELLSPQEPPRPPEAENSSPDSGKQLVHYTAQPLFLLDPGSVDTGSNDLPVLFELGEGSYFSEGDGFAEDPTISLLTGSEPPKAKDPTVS
# Procedure, shortened: as §1
# [13] = target: T8, SPIC (Homo sapiens, UniProt Q8N5J4 1-248); details: protein: recombinant; tags: N-terminal GST; dsDNA, one strand shown
# T8 sequence: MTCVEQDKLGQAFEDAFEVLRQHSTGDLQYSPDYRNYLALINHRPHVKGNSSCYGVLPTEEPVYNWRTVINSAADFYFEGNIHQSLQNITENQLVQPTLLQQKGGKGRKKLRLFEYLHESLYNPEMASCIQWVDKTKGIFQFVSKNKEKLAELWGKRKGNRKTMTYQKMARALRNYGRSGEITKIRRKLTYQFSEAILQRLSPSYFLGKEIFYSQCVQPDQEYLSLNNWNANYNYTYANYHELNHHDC
# Procedure, shortened: as §1
# [14] = target: ELF4 (Homo sapiens, UniProt Q99607 1-663); details: protein: recombinant; tags: N-terminal GST; dsDNA, one strand shown
# Sequence of ELF4 (Q99607 whole entry): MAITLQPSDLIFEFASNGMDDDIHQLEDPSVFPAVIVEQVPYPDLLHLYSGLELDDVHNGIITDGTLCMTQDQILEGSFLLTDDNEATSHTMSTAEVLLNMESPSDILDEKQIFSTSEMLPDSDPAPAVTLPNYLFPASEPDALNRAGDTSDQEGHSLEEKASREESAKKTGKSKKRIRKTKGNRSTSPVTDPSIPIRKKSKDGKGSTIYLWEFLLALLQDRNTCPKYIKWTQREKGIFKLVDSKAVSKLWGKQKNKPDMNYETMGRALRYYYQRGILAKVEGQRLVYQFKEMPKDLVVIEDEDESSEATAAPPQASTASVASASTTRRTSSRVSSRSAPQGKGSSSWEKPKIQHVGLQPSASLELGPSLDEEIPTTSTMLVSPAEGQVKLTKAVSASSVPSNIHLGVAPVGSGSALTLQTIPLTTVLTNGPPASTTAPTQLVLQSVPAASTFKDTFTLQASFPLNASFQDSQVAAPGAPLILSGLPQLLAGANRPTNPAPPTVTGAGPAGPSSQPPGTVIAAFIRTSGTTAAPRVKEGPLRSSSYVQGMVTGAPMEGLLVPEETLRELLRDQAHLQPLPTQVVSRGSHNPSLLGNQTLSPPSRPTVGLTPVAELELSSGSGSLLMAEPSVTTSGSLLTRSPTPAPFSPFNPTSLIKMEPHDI
# Procedure, shortened: as §1
# [15] = target: T9, ELK4 (Homo sapiens, UniProt P28324-2 1-405); details: protein: recombinant; tags: N-terminal GST; dsDNA, one strand shown
# T9 sequence: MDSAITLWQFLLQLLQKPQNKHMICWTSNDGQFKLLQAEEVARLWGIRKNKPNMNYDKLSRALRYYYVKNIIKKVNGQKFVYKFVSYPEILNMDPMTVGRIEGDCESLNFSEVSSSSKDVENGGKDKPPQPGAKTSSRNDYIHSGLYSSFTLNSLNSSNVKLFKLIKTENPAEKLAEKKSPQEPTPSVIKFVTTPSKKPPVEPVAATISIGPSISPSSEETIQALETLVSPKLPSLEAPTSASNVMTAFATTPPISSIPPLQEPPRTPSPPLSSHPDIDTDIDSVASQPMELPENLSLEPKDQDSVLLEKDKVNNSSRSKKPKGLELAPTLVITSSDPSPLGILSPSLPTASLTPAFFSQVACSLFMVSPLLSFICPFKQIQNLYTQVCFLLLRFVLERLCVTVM
# Procedure, shortened: as §1
# [16] = target: T10, ETV2 (Homo sapiens, UniProt O00321 1-342); details: protein: recombinant; tags: N-terminal GST; dsDNA, one strand shown
# T10 sequence: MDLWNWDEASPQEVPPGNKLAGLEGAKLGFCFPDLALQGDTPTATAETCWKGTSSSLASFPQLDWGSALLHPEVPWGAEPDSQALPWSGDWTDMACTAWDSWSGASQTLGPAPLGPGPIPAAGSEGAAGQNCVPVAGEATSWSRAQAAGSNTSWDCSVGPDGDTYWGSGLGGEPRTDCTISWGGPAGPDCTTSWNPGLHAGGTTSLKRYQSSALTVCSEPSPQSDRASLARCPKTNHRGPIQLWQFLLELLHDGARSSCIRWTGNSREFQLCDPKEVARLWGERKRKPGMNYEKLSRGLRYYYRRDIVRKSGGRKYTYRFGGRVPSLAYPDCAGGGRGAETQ
# Procedure, shortened: as §1
# [17] = target: T11, ELF3 (Homo sapiens, UniProt P78545 1-371); details: protein: recombinant; tags: N-terminal GST; dsDNA, one strand shown
# T11 sequence: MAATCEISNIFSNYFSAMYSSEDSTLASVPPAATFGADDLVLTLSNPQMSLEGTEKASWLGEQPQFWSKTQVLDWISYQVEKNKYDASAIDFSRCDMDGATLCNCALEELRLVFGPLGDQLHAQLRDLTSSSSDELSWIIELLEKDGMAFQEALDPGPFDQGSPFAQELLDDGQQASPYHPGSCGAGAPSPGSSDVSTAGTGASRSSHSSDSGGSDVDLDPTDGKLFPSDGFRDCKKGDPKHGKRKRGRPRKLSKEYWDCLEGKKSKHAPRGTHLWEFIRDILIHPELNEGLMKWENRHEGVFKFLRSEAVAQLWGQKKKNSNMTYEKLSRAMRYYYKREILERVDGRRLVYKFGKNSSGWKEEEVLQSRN
# Procedure, shortened: as §1
# [18] = target: CRX (Homo sapiens, UniProt O43186 1-299); details: protein: recombinant; tags: N-terminal GST; dsDNA, one strand shown
# Sequence of CRX (O43186 whole entry): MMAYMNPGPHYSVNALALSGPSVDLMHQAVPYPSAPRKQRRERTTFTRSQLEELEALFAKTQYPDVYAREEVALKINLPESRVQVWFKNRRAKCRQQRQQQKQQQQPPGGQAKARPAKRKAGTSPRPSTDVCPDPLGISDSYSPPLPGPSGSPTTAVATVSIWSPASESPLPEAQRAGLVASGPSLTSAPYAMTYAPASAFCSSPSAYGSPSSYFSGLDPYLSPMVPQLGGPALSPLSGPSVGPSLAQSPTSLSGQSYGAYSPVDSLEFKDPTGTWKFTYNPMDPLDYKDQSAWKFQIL
# Procedure, shortened: as §1
# [19] = target: ETV1 (Homo sapiens, UniProt P50549 1-477); details: protein: recombinant; tags: N-terminal GST; dsDNA, one strand shown
# Sequence of ETV1 (P50549 whole entry): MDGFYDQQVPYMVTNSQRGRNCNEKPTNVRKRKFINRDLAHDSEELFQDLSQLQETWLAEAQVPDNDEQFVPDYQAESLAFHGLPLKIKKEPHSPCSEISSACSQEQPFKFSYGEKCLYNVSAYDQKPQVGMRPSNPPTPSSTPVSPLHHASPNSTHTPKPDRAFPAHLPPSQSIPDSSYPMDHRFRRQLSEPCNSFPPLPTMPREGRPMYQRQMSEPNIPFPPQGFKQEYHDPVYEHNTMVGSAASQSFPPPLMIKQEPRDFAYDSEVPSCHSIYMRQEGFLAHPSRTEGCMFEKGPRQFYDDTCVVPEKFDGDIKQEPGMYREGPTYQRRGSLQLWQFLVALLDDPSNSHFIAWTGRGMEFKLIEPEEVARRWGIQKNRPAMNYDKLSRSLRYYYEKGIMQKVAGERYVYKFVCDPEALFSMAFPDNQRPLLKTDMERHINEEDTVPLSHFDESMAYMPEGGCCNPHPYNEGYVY
# Procedure, shortened: as §1
sequence,measurement,setting,value
TCCGCA,binding signal,[1],"2.2 fold enrichment (6-mer frequency, TF over GST control)"
same,binding signal,[2],"2.22 fold enrichment (6-mer frequency, TF over GST control)"
same,binding signal,[3],"2.07 fold enrichment (6-mer frequency, TF over GST control)"
same,binding signal,[4],"2.03 fold enrichment (6-mer frequency, TF over GST control)"
same,binding signal,[5],"2.01 fold enrichment (6-mer frequency, TF over GST control)"
same,binding signal,[6],"2.03 fold enrichment (6-mer frequency, TF over GST control)"
same,binding signal,[7],"2.85 fold enrichment (6-mer frequency, TF over GST control)"
same,binding signal,[8],"2.18 fold enrichment (6-mer frequency, TF over GST control)"
same,binding signal,[9],"2.24 fold enrichment (6-mer frequency, TF over GST control)"
same,binding signal,[10],"1.91 fold enrichment (6-mer frequency, TF over GST control)"
same,binding signal,[11],"2.24 fold enrichment (6-mer frequency, TF over GST control)"
same,binding signal,[12],"1.21 fold enrichment (6-mer frequency, TF over GST control)"
same,binding signal,[13],"2.46 fold enrichment (6-mer frequency, TF over GST control)"
same,binding signal,[14],"1.98 fold enrichment (6-mer frequency, TF over GST control)"
same,binding signal,[15],"1.76 fold enrichment (6-mer frequency, TF over GST control)"
same,binding signal,[16],"1.98 fold enrichment (6-mer frequency, TF over GST control)"
same,binding signal,[17],"2.22 fold enrichment (6-mer frequency, TF over GST control)"
same,binding signal,[18],"1.35 fold enrichment (6-mer frequency, TF over GST control)"
same,binding signal,[19],"2.15 fold enrichment (6-mer frequency, TF over GST control)"
